Experiment [1] is described as follows: qHTS assay to identify small molecule antagonists of the glucocorticoid receptor (GR) signaling pathway - cell viability counter screen (AID 720693). Further: nearly all actives have a fitted effect of over 55% in size. Further: potency means the concentration at half of the fitted maximal effect. In general terms: In qHTS, concentration-response curves come from the screen itself.
A short description of experiment [2]: qHTS assay for identifying genotoxic compounds that show differential cytotoxicity against isogenic chicken DT40 cell lines with known DNA damage response pathways - Rad54/Ku70 mutant cell line (AID 743015). Further: nearly all actives have a fitted effect of over 60% in size. Further: potency means the concentration at half of the fitted maximal effect.
Experiment [3] in a line: qHTS assay to identify small molecule antagonists of the androgen receptor (AR) signaling pathway - cell viability counter screen (AID 743033; further: nearly all actives have a fitted effect of over 45% in size).
In experiment [4] the target is Androgen receptor (Homo sapiens) (UniProt P10275). Put plainly: qHTS assay to identify small molecule antagonists of the androgen receptor (AR) signaling pathway (AID 743035; active means well fitted inhibition curve with a large enough effect in the signal ratio in the repeat runs, not every such curve was filed as active; inconclusive means weak or mixed curves, or effect the other way; inactive means no such curve, though single readings can be large or run the other way; the % refers to the signal ratio). The gist of the method:
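Fluorescence from a beta-lactamase FRET substrate (LiveBLAzer B/G, 2 h, room temperature) measured inhibition of R1881-stimulated signaling in GeneBLAzer AR-UAS-bla HEK293 cells exposed to compound for 16 h at 37C.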

For experiment [5] the target is unchanged. Put plainly: qHTS assay to identify small molecule agonists of the androgen receptor (AR) signaling pathway using the MDA cell line (AID 743040; further: nearly all actives have a fitted effect of over 20% in size; further: potency means the concentration at half of the fitted maximal effect). The gist of the method:
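Human breast carcinoma MDA-kb2 reporter cells (MMTV-luc, AR/GR elements) were treated for 16 h at 37C in 0% CO2 following a 5 h settling period. Signal was quantified by ONE-Glo luminescence.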

Experiment [6] in a line: qHTS assay to identify small molecule antagonists of the androgen receptor (AR) signaling pathway using the MDA cell line - cell viability counter screen (AID 743041; further: nearly all actives have a fitted effect of over 45% in size). The gist of the method:
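Same-well cytotoxicity was assessed by CellTiter-Fluor in MDA-kb2 AR-luc cells after 16 h of compound treatment under R1881 agonism.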

For experiment [7], the target named is Androgen receptor (Homo sapiens) (UniProt P10275). Description: qHTS assay to identify small molecule antagonists of the androgen receptor (AR) signaling pathway using the MDA cell line (AID 743042; further: nearly all actives have a fitted effect of over 55% in size). The gist of the method: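 MDA-kb2 breast carcinoma cells carrying MMTV-luciferase (AR/GR responsive) were co-treated with compounds and the agonist R1881 for 16 h at 37C. Inhibition read as ONE-Glo luminescence; CellTiter-Fluor fluorescence measured in parallel for cytotoxicity.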
Chain of Androgen receptor (Homo sapiens) (P10275 whole entry, looked up): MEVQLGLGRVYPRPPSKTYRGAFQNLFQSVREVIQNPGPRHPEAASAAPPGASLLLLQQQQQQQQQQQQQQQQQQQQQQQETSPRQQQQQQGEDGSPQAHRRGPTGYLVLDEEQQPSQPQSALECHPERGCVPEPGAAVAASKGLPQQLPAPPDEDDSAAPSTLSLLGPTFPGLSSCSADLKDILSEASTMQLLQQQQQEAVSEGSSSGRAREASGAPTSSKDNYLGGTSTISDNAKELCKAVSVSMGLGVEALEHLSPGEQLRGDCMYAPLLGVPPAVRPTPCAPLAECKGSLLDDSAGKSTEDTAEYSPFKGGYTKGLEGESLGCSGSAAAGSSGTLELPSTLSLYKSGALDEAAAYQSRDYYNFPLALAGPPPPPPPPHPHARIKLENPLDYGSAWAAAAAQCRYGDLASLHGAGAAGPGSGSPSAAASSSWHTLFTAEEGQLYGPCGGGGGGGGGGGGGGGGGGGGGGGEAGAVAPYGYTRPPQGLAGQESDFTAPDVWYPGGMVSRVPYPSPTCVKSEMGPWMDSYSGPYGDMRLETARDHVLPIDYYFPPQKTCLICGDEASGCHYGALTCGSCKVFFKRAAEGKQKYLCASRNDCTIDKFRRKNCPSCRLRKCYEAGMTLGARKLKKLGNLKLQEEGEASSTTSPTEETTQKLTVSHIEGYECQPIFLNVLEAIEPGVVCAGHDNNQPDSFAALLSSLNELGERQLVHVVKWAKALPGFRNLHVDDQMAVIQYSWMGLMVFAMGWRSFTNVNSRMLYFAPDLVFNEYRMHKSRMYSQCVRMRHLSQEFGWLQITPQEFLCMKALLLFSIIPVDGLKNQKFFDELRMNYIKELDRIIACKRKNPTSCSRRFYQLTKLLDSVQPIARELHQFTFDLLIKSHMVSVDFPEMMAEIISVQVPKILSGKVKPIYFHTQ

The nature of experiment [8]: qHTS assay to identify small molecule antagonists of the thyroid receptor (TR) signaling pathway - cell viability counter screen (AID 743064). Further: nearly all actives have a fitted effect of over 50% in size. Further: potency means the concentration at half of the fitted maximal effect. The gist of the method: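 Fluorescence from CellTiter-Fluor, added after 23.5 h exposure at 37 °C, reported viability of GH3.TRE-Luc cells co-treated with compound and 1 nM T3. Measured in the same wells as the luciferase TR readout.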

Experiment [9] can be described thus: qHTS assay to identify small molecule antagonists of the thyroid receptor (TR) signaling pathway (AID 743065). Further: nearly all actives have a fitted effect of over 55% in size. Further: potency means the concentration at half of the fitted maximal effect. The gist of the method: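 GH3.TRE-Luc rat pituitary cells (two TREs driving luciferase) were dosed with compound, then stimulated with 1 nM T3 (final) for 23.5 h at 37 C. ONE-Glo luminescence was the read-out, with CellTiter-Fluor fluorescence as the cytotoxicity counter-screen.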

Experiment [10] concerns thyroid hormone receptor (rat, GH3 cells). Description: qHTS assay to identify small molecule agonists of the thyroid receptor (TR) signaling pathway (AID 743066; calls by dose curve).
Experiment [11] in a line: qHTS assay to identify small molecule antagonists of the estrogen receptor alpha (ER-alpha) signaling pathway - cell viability counter screen (AID 743074; calls by dose curve;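 further: HEK293 cells carrying ER-alpha-UAS-bla reporter stimulated with 17beta-estradiol; nearly all actives have a fitted effect of over 45% in size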; further: potency means the concentration at half of the fitted maximal effect).
Experiment [12] deals with Estrogen receptor (Homo sapiens) (UniProt P03372). Put plainly: qHTS assay to identify small molecule agonists of the estrogen receptor alpha (ER-alpha) signaling pathway (AID 743075; calls by dose curve;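 further: HEK293 GripTite cells with ER-alpha and UAS-driven beta-lactamase reporter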; further: potency means the concentration at half of the fitted maximal effect). The note with it: HEK293 ER-alpha-UAS-bla, beta-lactamase FRET ratio, 18 h; activation: at 70.1 µM (top of the series).
Chain of Estrogen receptor (Homo sapiens) (P03372 whole entry, looked up): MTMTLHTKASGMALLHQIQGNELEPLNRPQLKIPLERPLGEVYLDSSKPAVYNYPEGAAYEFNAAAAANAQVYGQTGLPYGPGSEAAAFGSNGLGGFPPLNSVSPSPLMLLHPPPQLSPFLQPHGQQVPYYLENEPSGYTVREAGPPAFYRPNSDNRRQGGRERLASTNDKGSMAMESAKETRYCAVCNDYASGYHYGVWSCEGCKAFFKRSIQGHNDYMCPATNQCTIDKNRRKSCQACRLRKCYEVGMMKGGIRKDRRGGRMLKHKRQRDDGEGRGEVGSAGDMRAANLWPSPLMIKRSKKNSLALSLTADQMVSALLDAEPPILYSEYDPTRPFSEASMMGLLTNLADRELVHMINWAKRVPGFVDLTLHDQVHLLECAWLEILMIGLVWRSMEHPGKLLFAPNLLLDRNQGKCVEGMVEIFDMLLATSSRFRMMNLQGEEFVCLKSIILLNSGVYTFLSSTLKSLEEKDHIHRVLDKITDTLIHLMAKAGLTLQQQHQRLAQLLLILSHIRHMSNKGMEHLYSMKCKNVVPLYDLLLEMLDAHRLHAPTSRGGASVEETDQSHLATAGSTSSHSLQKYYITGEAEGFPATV
Experiment [13] shares this target. Put plainly: qHTS assay to identify small molecule agonists of the estrogen receptor alpha (ER-alpha) signaling pathway using the BG1 cell line (AID 743079). Further: nearly all actives have a fitted effect of over 20% in size. Further: potency means the concentration at half of the fitted maximal effect. The conditions noted are these: BG1Luc4E2 cells, ERE-luciferase agonist, 22 h.
A short description of experiment [14]: qHTS assay to identify small molecule antagonists of the estrogen receptor alpha (ER-alpha) signaling pathway using the BG1 cell line (AID 743080; calls by dose curve;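 further: BG1 cells stimulated with 17beta-estradiol alongside compound; nearly all actives have a fitted effect of over 25% in size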). The gist of the method: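 Seeding, 24 h rest, compound transfer from DMSO, 17beta-estradiol addition, 21.5 h incubation, CellTiter-Fluor (30 min, 37 C), then ONE-Glo (30 min, room temperature): this sequence was run on BG1-Luc-4E2 reporter cells.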

Experiment [15] in a line: qHTS assay to identify small molecule antagonists of the estrogen receptor alpha (ER-alpha) signaling pathway using the BG1 cell line - cell viability counter screen (AID 743081).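 Further: compound given together with 17beta-estradiol as the ER stimulus; nearly all actives have a fitted effect of over 45% in size.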 Further: potency means the concentration at half of the fitted maximal effect.
In a further experiment the target is Aromatase (Homo sapiens) (UniProt P11511). Put plainly: qHTS assay to identify aromatase inhibitors (AID 743083). Further: nearly all actives have a fitted effect of over 55% in size. Further: potency means the concentration at half of the fitted maximal effect.
Chain of Aromatase (Homo sapiens) (P11511 whole entry, looked up): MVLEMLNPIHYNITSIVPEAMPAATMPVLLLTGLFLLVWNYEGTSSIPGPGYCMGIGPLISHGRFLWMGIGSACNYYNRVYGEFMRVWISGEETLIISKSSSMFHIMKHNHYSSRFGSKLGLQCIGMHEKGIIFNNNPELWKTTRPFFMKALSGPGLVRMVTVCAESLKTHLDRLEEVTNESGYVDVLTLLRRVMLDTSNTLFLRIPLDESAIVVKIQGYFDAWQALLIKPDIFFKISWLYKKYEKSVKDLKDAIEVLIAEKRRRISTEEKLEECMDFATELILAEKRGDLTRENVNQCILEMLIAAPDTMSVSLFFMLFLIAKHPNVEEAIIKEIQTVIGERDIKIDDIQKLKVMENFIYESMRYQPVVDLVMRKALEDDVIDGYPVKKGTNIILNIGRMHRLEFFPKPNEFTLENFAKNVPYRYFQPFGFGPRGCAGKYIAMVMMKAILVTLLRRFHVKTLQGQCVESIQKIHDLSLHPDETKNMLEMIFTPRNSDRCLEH
A short description of experiment [16]: qHTS assay for identifying genotoxic compounds that show differential cytotoxicity against isogenic chicken DT40 cell lines with known DNA damage response pathways - wild type cell line (AID 743012). Further: nearly all actives have a fitted effect of over 60% in size. Further: potency means the concentration at half of the fitted maximal effect. The gist of the method:
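Wild type DT40, 300 cells/well, ~0.5 h settle at 37 C/5% CO2; compounds in DMSO added by pintool; 40 h at 37 C/5% CO2; CellTiter-Glo, 30 min RT; luminescence.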

A short description of experiment [17]: qHTS assay for identifying genotoxic compounds that show differential cytotoxicity against isogenic chicken DT40 cell lines with known DNA damage response pathways - Rev3 mutant cell line (AID 743014). Further: nearly all actives have a fitted effect of over 55% in size. Further: potency means the concentration at half of the fitted maximal effect.
Experiment [18] deals with Estrogen receptor (Homo sapiens) (UniProt P03372). Put plainly: qHTS assay to identify small molecule antagonists of the estrogen receptor alpha (ER-alpha) signaling pathway (AID 743069; active means well fitted curve in the direction sought with a large enough effect in the signal ratio in the repeat runs, not every such curve was filed as active; inconclusive means weak or mixed curves, or effect the other way; inactive means no such curve, though single readings can be large or run the other way; the % refers to the signal ratio). The gist of the method: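 Reporter cells (ER-alpha-bla, HEK293 background) are conditioned overnight in stripped-serum medium (2% charcoal-stripped FBS). Compound and 17beta-estradiol exposure runs 18 hr at 37C, 5% CO2.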

Experiment [19] has as its target Androgen receptor (Homo sapiens) (UniProt P10275). Description: qHTS assay to identify small molecule agonists of the androgen receptor (AR) signaling pathway (AID 743036; active means well fitted activation curve with a large enough effect in the signal ratio in the repeat runs, with a control signal flat, not every such curve was filed as active; inconclusive means weak or mixed curves, or effect the other way; inactive means no such curve, though single readings can be large or run the other way; the % refers to the signal ratio). The gist of the method:
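Fluorescence from a beta-lactamase FRET substrate served as read-out in AR-UAS-bla GripTite HEK293 cells. Cells were treated with DMSO-dissolved compounds for 16 h at 37C, then with LiveBLAzer B/G substrate for 2 h at room temperature.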

Several values for one entry are separate records, joined by “and”; a condition that tells them apart may be missing. Equal entries are not always repeated. Values without a mark were called inactive. Activity calls are given as the source filed them. Unless noted, the call rests on the fitted dose curve; in most records, active means well fitted curve in the direction sought with a large enough effect in the repeat runs; inconclusive means weak or mixed curves; inactive means no such curve, though single readings can be large; an effect the other way counts as inactive or inconclusive.
On the % scale 0 is the no-effect control and ±100 the full control effect.

For `CN(C)c1ccc(C2(c3ccc(N(C)C)cc3)OC(=O)c3cc(N(C)C)ccc32)cc1`, the Potency entry in [1], in experiment [3], in [4], in [5], in experiment [6] and in [7] was “inactive” throughout. Further, the Potency result in experiment [8], in [9], in experiment [10], in experiment [11], in experiment [14] and in experiment [15] was “inactive” each time. Further, the Potency result with Aromatase (Homo sapiens) is “inactive”. Also, the Potency in experiment [2] was 15.3 µM (active); in experiment [12] it was 21.8 µM [inconclusive] (active). Besides, the activation in experiment [13] (at 70.3 µM (top of the series)) was -6.04%.
Take `Nc1ccc2cc(S(=O)(=O)O)cc(O)c2c1N=Nc1ccccc1C(F)(F)F`: the Potency result in experiment [1], in [16], in experiment [2], in experiment [3], in experiment [10] and in [11] was “inactive” each time. Besides, the Potency result with Aromatase (Homo sapiens) is “inactive”.
On to `CCOc1ccc2nc3cc(N)ccc3c(N)c2c1`, for which the Potency result in experiment [1], in experiment [3], in experiment [6], in experiment [10], in experiment [18] and in experiment [11] was “inactive” each time. In addition, the Potency in experiment [17] and in [2] was 26.6 µM (active) in each case. In experiment [13] (at 70.3 µM (top of the series)), the activation was -22.3%.
`CN(C/C=C/C#CC(C)(C)C)Cc1cccc2ccccc12`: the Potency result in experiment [1], in [17], in [3], in [6], in [11] and in [15] was “inactive” each time. For the same molecule, in the experiment with Aromatase (Homo sapiens), the Potency entry was “inactive”.
Regarding `NC(=O)N1C(=O)C(C(=O)c2cc(Cl)cs2)c2cc(F)c(Cl)cc21` (configuration not stated), the Potency in [1] was 38.9 µM (active); in [2], 61.1 µM (active); in [8] it was 61.1 µM (active); in experiment [9], 61.1 µM (active); in experiment [11] it was 49 µM (active); in experiment [15] it was 8.63 µM (active). Also, the Potency result in experiment [3], in experiment [5], in [7], in [12] and in experiment [14] was “inactive” each time.
With `C/C=C(\C)C(=O)OCc1ccccc1`, the Potency entry in experiment [1], in experiment [3], in experiment [6], in experiment [8], in [10] and in experiment [11] was “inactive” in each case. In addition, the Potency entry (in experiment [15]; with Aromatase (Homo sapiens)) was “inactive” throughout.
Turning to `Cc1cc(=O)oc2cc(N(C)C)ccc12`, the Potency entry (in experiment [1]; in [3]; in [9]; in experiment [10]; in experiment [11]; with Aromatase (Homo sapiens)) was “inactive” in each case. Moreover, the Potency in experiment [17] was 54.5 µM (active).
As for `CN(C)[C@@H]1C(=O)C(C(N)=O)=C(O)[C@@]2(O)C(=O)C3=C(O)c4c(O)ccc(Cl)c4[C@@H](O)[C@H]3C[C@@H]12`, the Potency result in experiment [1], in [16], in [2], in experiment [3], in experiment [6] and in experiment [9] was “inactive” in each case. Further, the Potency entry (in experiment [10]; in experiment [11]; in experiment [15]; with Aromatase (Homo sapiens)) was “inactive” throughout.
`CC(=O)SC[C@@H](Cc1ccccc1)C(=O)NCC(=O)OCc1ccccc1`: the Potency result in experiment [1], in [16], in experiment [2], in [3], in experiment [6] and in [8] was “inactive” throughout. Further, the Potency result in experiment [9], in [10], in experiment [18], in experiment [11], in experiment [12] and in experiment [14] was “inactive” each time. The Potency entry with Aromatase (Homo sapiens) is “inactive”. The activation in experiment [13] (at 32.5 µM (top of the series)) was 3.92%.
With `C[C@@H]1C[C@H]2[C@@H]3CCC4=CC(=O)C=C[C@]4(C)[C@@]3(Cl)[C@@H](O)C[C@]2(C)[C@@]1(OC(=O)c1ccco1)C(=O)CCl`, the Potency result in experiment [1], in experiment [3], in experiment [6], in experiment [7], in [10] and in experiment [11] was “inactive” in each case. The Potency result (in experiment [15]; with Aromatase (Homo sapiens)) was “inactive” each time. The Potency is 12.7 µM (active) in experiment [16] and 0.9 nM (active) in experiment [5].
Regarding `Clc1ccc2n[nH]nc2c1`, the Potency result in [1], in [16], in experiment [3], in [6], in experiment [8] and in experiment [9] was “inactive” in each case. For the same molecule, the Potency result (in [10]; in [11]; in experiment [15]; with Aromatase (Homo sapiens)) was “inactive” in each case.
For the molecule `CCN(C(=O)N(CC)c1ccccc1)c1ccccc1`, the Potency result in experiment [1], in experiment [3], in experiment [6], in [8], in [10] and in experiment [11] was “inactive” in each case. The Potency result (in experiment [15]; with Aromatase (Homo sapiens)) was “inactive” throughout. The Potency in [17] is 7.7 µM (active).
Take `C=C(C)C(=O)OCC[N+](C)(C)C`: the Potency entry in [1], in [3], in experiment [4], in [19], in [5] and in experiment [7] was “inactive” each time. Moreover, the Potency result (in experiment [10]; in [11]; in experiment [15]; in the experiment with Aromatase (Homo sapiens)) was “inactive” in each case. In addition, the Potency in [2] is 38.4 µM (active); in [8], 60.9 µM (active).
As to `O=Cc1cc(O)ccc1Br`, the Potency entry in [1], in experiment [3], in experiment [6], in experiment [10], in experiment [18] and in experiment [11] was “inactive” each time. Moreover, the Potency result (in experiment [12]; in experiment [15]; with Aromatase (Homo sapiens)) was “inactive” in each case. In addition, the Potency in experiment [13] is 31.1 µM (active).
On to `CCCCN(CCCC)C(=O)N(CCCC)CCCC`, for which the Potency entry in experiment [1], in experiment [17], in experiment [2], in experiment [3], in [6] and in experiment [10] was “inactive” in each case. Further, the Potency entry in experiment [11] and in experiment [15] was “inactive” throughout.
Take `CCCCN1C(=O)[C@@H]([C@H](O)C2CCCCC2)NC(=O)C12CCN(Cc1ccc(Oc3ccc(C(=O)O)cc3)cc1)CC2`: the Potency entry (in experiment [1]; in experiment [18]; in experiment [11]; in experiment [12]; in experiment [15]; with Aromatase (Homo sapiens)) was “inactive” each time. The Potency in experiment [16] is 61.1 µM (active); in experiment [2] it was 15.4 µM (active); in experiment [9], 61.1 µM (active).
For `CCCCCCCCOC(=O)c1ccc(O)cc1`, the Potency entry in [1], in [3], in [10], in [11], in experiment [14] and in [15] was “inactive” throughout. The Potency in experiment [17] is 60.9 µM (active); in [8], 61.1 µM (active); in experiment [12] it was 61.4 µM [inconclusive] (active) and 43.7 µM [activator] (active); in experiment [13] it was 7.67 µM (active) and 17.2 µM (active); in the experiment with Aromatase (Homo sapiens), 21.6 µM (active) and 54.5 µM (active).
With `CCC(Cl)C(Cl)C(Cl)CC(Cl)C(Cl)C(C)Cl` (configuration not stated), the Potency result in [1], in experiment [3], in experiment [6], in experiment [10], in experiment [11] and in experiment [15] was “inactive” in each case. For the same molecule, in the experiment with Aromatase (Homo sapiens), the Potency result was “inactive”. Further, the Potency in [17] and in experiment [2] was 54.5 µM (active) each time.

(Values after PubChem BioAssay (Tox21).)
